system: Plasmodium falciparum; assay: GSK_TCMDC: Inhibition of Plasmodium falciparum 3D7 in whole red blood cells, using parasite LDH activity as an index of growth. Test compounds present at 2uM; assay type: functional

Q: For `CC(C)CCN1CCC(Oc2ccc(NC(=O)c3ccc(F)cc3)cc2Cl)CC1.O=C(O)C(F)(F)F`, which Inhibition is on record?
A: The Inhibition was 98%.

Q: With `CC(C)COc1ccc(Cl)cc1Cc1nc(-c2nc3ccc(CN4CCCC4)cc3[nH]2)co1.Cl` as the molecule, how does the Inhibition read?
A: Its Inhibition is 100%.

Q: How did the Inhibition turn out when `COc1ccc2nc(-c3ccccc3)cc(NCCN(C)C)c2c1` was run?
A: Its Inhibition is 100%.

Q: For `O=C(Nc1cccc(C(F)(F)F)c1)c1cccc(S(=O)(=O)NCC2CCN(CC3CCCCC3)CC2)c1.O=C(O)C(F)(F)F`, which Inhibition is on record?
A: The Inhibition was 97%.

Q: `O=C(/C=C/c1ccc(Cl)cc1)NCCCCCN1CCCC(C(=O)Nc2ccc(Cl)c(Cl)c2)C1` (stereo unspecified) was tested. Which Inhibition did it give?
A: The Inhibition was 96%.

system: Plasmodium falciparum; assay: GSK_TCMDC: Inhibition of Plasmodium falciparum Dd2 in whole red blood cells, using parasite LDH activity as an index of growth. Test compounds present at 2uM; assay type: functional

Q: With `CC(C)n1cc2c(ccc3nc(N)nc(N)c32)n1` as the molecule, how does the Inhibition read?
A: Its Inhibition is 0%.

Q: How did the Inhibition turn out when `CCN(CC)CCN(Cc1ccc(-c2ccc(C(F)(F)F)cc2)cc1)C(=O)Cn1c(CCc2cccc(F)c2F)nc(=O)c2cc(C)ccc21.O=C(O)C(O)C(O)C(=O)O` was run?
A: The Inhibition was 43%.

Q: For `COc1ccc(-n2c(=O)c3c(n4c(SC(C)C)nnc24)-c2ccccc2CC32CCCCC2)cc1`, which Inhibition is on record?
A: Its Inhibition is 15%.

Q: For `Cc1nc(-c2ccncc2)sc1C(=O)Nc1ccc(Cl)cc1C(=O)Nc1ccc(Cl)cc1`, which Inhibition is on record?
A: Its Inhibition is 47%.

Q: Which Inhibition does the source give for `CC(c1cccc(Nc2nccc(-c3c(-c4cccc(NC(=O)c5c(F)cccc5F)c4)nn4ccccc34)n2)c1)S(C)(=O)=O` (stereo unspecified) here?
A: Its Inhibition is 99%.

Q: With `Cl.O=S(=O)(NCCCN1CCOCC1)c1ccc2nccc(Nc3ccc(Oc4ccccc4)cc3)c2c1` as the molecule, how does the Inhibition read?
A: Its Inhibition is 92%.

Q: For `COc1cc2nc(NCc3ccc(S(N)(=O)=O)cc3)nc(Nc3ccc(Oc4ccccc4)cc3)c2cc1OC`, which Inhibition is on record?
A: The Inhibition was 100%.

Q: How did the Inhibition turn out when `Cc1cc(C(=O)Nc2ccc3c(c2)CCN3C2CCN(Cc3ccc(F)cc3Cl)C2)no1` (stereo unspecified) was run?
A: The Inhibition was 96%.

Q: How did the Inhibition turn out when `O=C(NCc1ccc(Cl)cc1)c1ccc(CN2CCCN(Cc3cccc(O)c3)CC2)cc1.O=C(O)C(F)(F)F` was run?
A: The Inhibition was 12%.

Q: How did the Inhibition turn out when `C=CCOC(=O)N1CCC(CNCc2cccc(-c3ccc(-c4nc5cccc(C)c5[nH]4)cc3)c2)C1.O=C(O)C(F)(F)F` (stereo unspecified) was run?
A: The Inhibition was 82%.

Q: How did the Inhibition turn out when `CCCc1ccc(NC(=O)c2ccc(CN3CCCN(Cc4ccc(OC)cc4)CC3)cc2)cc1.O=C(O)C(F)(F)F` was run?
A: The Inhibition was 0%.

Q: With `CN1CCN(Cc2cc(NC(=O)c3ccc(-c4ccc(Cl)cc4Cl)cc3)ccc2-c2ccccc2)CC1` as the molecule, how does the Inhibition read?
A: Its Inhibition is 21%.

Q: `O=C(O)C(F)(F)F.O=C1CCCN1CCCNCc1ccc(-c2ccc(-c3nc4cc(F)ccc4[nH]3)cc2)cc1` was tested. Which Inhibition did it give?
A: The Inhibition was 99%.

Q: With `CCCc1cc(Cc2cnc(N)nc2N)cc(OC)c1OC` as the molecule, how does the Inhibition read?
A: Its Inhibition is 4%.

Q: `COc1ccc2c(c1)CC(CNC[C@H](O)c1cccc(Cl)c1)CC2` (stereo partly specified) was tested. Which Inhibition did it give?
A: The Inhibition was 73%.

Q: Which Inhibition does the source give for `Cc1cc(=NN=Cc2ccccc2Cl)c2ccccc2[nH]1` here?
A: The Inhibition was 30%.

Q: With `Cc1cccnc1Nc1nc(-c2ccccn2)cs1` as the molecule, how does the Inhibition read?
A: Its Inhibition is 99%.

Q: `CC(C)NC(C)(C)CN(Cc1ccc(-c2ccc(C(F)(F)F)cc2)cc1)C(=O)Cn1c(CCc2cccc(F)c2F)nc(=O)c2ccccc21` was tested. Which Inhibition did it give?
A: Its Inhibition is 68%.

Q: Which Inhibition does the source give for `COc1cc2ccccc2cc1CNCCCCCCNCc1cc2ccccc2cc1OC.CS(=O)(=O)O` here?
A: Its Inhibition is 24%.

Q: Which Inhibition does the source give for `CC(=O)Nc1ccc(C(=O)Nc2ccc(-c3cccc(-c4nc5ccccc5[nH]4)c3)cc2)cn1` here?
A: The Inhibition was 84%.

Q: For `Cc1ccc(C2=NNC3(S2)C(=O)Nc2ccc(C)cc23)cc1` (stereo unspecified), which Inhibition is on record?
A: The Inhibition was 89%.

Q: How did the Inhibition turn out when `COc1ccc2nccc([C@@H](O)CN3CCC(NC(=O)/C=C/c4ccc(Cl)c(C(F)(F)F)c4)CC3)c2c1` was run?
A: The Inhibition was 89%.

Q: `COc1ccc(NC(=O)N2CCCN(CCCCCNC(=O)/C=C/c3ccc(Cl)cc3)CC2)cc1Cl` was tested. Which Inhibition did it give?
A: Its Inhibition is 1%.

Q: With `CN(C)CCOc1cc(NC(=O)Nc2cccc([N+](=O)[O-])c2)ccc1I` as the molecule, how does the Inhibition read?
A: The Inhibition was 51%.

Q: `COc1ccc2nc(N=C3NC4(c5ccccc5)NC(=Nc5nc6ccc(OC)cc6[nH]5)NC4(c4ccccc4)N3)[nH]c2c1.O=C(O)C(F)(F)F` (stereo unspecified) was tested. Which Inhibition did it give?
A: The Inhibition was 85%.

Q: With `CN1CCC(NC(=O)c2cccc(Nc3cc(Nc4cccc(Br)c4)ncn3)c2)CC1` as the molecule, how does the Inhibition read?
A: The Inhibition was 6%.

Q: `Cc1c(S(=O)(=O)Nc2ccc3nccc(N4CC(C)NC(C)C4)c3c2)sc2ccc(Cl)cc12.Cl` (stereo unspecified) was tested. Which Inhibition did it give?
A: Its Inhibition is 0%.

Q: With `COc1ccc2nccc(N3CCN(CCNCc4ccc5c(n4)NC(=O)CS5)CC3)c2n1.Cl` as the molecule, how does the Inhibition read?
A: The Inhibition was 67%.

Q: `COc1cc2nc(NCCCOC(C)C)n3nc(-c4ccccc4)nc3c2cc1OC` was tested. Which Inhibition did it give?
A: The Inhibition was 97%.

Q: For `O=C(Cc1cccnc1)N(Cc1ccc(-c2ccc(CNCc3cccnc3)cn2)cc1)C1CCN(Cc2ccccc2)CC1.O=C(O)C(F)(F)F`, which Inhibition is on record?
A: The Inhibition was 6%.

Q: `Cc1cccc(CNc2nc(C)cc(N[C@@H](Cc3ccccc3)C(=O)NCCc3ccccc3)n2)c1.O=C(O)C(F)(F)F` was tested. Which Inhibition did it give?
A: The Inhibition was 85%.
